# Measured values from PubChem BioAssay AID588334 (Broad Institute, 2011).
# Out of some 300,000 compounds screened, about 2,300 (0.77%) were called active.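 Rule for the calls: active = mean activation of at least 80% with every replicate also reaching 80%; inconclusive = mean reaches 80% but some replicate falls short; inactive = the rest.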 This excerpt belongs to a sample that is enriched for actives.
# Assay: MITF-driven TRPM1 luciferase induction in melanoma cells – cell-based, SK-MEL-5, single point, primary screen (AID 588334);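 note: 0% = neutral control wells and 100% = parthenolide positive control wells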
# Conditions: SK-MEL-5 TRPM1-promoter luciferase, 24 h; at 12.5 µM; active compounds read high; % of positive control, neutral wells = 0
row,SMILES,activation
1,O=C(Cc1ccc(S(=O)(=O)N2CCOCC2)s1)Nc1ccc(Br)c(C(F)(F)F)c1,17.8% (inactive)
2,Cc1ccc(-c2csc(NC3OC(=O)c4ccccc43)n2)cc1 (stereo not drawn),-32.1% (inactive)
3,COc1ccc(NC(=S)N2N=CCC2c2ccccc2)cc1 (stereo not drawn),90.9% (active)
4,COC(=O)Cc1c(C)c2ccc(OCC(=O)NCc3ccc4c(c3)OCO4)cc2oc1=O,-3.93% (inactive)
5,O=C(Nc1ccc(S(=O)(=O)N2CCOCC2)cc1)C1CCN(S(=O)(=O)c2ccc(Cl)cc2)CC1,-12.4% (inactive)
6,COc1ccc([C@H]2CC(=O)C=C(c3ccc(C)cc3)C2)cc1,18.7% (inactive)
7,Oc1ccc(-c2nc3ccccc3nc2-c2ccc(O)cc2O)c(O)c1,-29.5% (inactive)
8,CC[C@]12c3[nH]c4ccc(Cl)cc4c3CCN1C(=O)[C@@H](CC(=O)NCCCOC)C[C@@H]2C(=O)N1CCN(C(=O)C2CC2)CC1,-3.13% (inactive)
9,Cc1cc(NC(=O)c2cc3ccccc3o2)no1,-6.37% (inactive)
10,C[C@]12c3[nH]c4ccc(Cl)cc4c3CCN1C(=O)[C@@H](CC(=O)NCCCn1ccnc1)C[C@@H]2C(=O)N1CCOCC1,13.5% (inactive)
11,CS(=O)(=O)N1CCc2cc(C(=O)Nc3ccccc3)ccc21,49.3% (inactive)
12,Cc1nc2cc(NC(=O)NCc3ccccc3)ccc2o1,14.2% (inactive)
13,C=CCn1c(SCn2nnc3ccccc3c2=O)nnc1-c1ccc(Cl)cc1,-11% (inactive)
14,CC(C)CNC(=S)NC(=O)c1ccc(Cl)cc1,112% (active)
15,Cc1ccc(C)c(S(=O)(=O)N2CCN(c3ncnc4sccc34)CC2)c1,-33.1% (inactive)
16,O=C(NCc1ccccc1)c1cccc(NC(=O)C2CCCCC2)c1,-5.07% (inactive)
17,COc1ccc(N2CCN(Cc3nnc(-c4ccccc4)o3)CC2)cc1,-2.12% (inactive)
18,CSCCC(NC(=O)c1ccccc1)C(=O)N1CCN(Cc2ccc(Cl)cc2)CC1 (stereo not drawn),-8.56% (inactive)
19,O=C(OCc1ccccc1F)c1ccc2c(c1)OCCO2,126% (active)
20,CCS(=O)(=O)Nc1ccc(C(=O)NCCSc2ccccc2)cc1,82.4% (active)
21,COC(=O)c1ccc(NCc2cc(O)ccc2O)cc1,3% (inactive)
22,COc1cc(C(=O)N2CCN(S(=O)(=O)c3ccc(C(C)C)cc3)CC2)ccc1OCC(=O)N1CCOCC1,-0.869% (inactive)
23,COc1ccc(CCNCc2c(-c3ccccc3)n(C)c3ccccc23)cc1,2.46% (inactive)
24,CN(C)S(=O)(=O)c1ccc2oc(SCC(=O)Nc3ccccc3F)nc2c1,114% (active)
25,O=C1CC[C@@H]2CC3(C[C@@H]4CCN1[C@H]24)Nc1cc([N+](=O)[O-])ccc1NC3=NC1CCCCC1 (stereo partly drawn),3.73% (inactive)

row,SMILES,activation
1,Cc1cccc(C=CC(=O)c2ccc(Cl)cc2)c1,35.1% (inactive)
2,COc1ccc(-c2nnc(-c3ccc4ccccc4c3)o2)cc1,93.8% (active)
3,C1=C(CCNc2ncnc3c2cnn3-c2ccccc2)CCCC1,94.3% (active)
4,COc1cc(C(=O)OCC(=O)NC23CC4CC(CC(C4)C2)C3)cc(OC)c1OC,-3.15% (inactive)
5,Cc1cccc(NC(=O)c2ccc(S(=O)(=O)N(C)c3ccccc3)cc2)n1,1.38% (inactive)
6,CN(C)C(CNC(=O)c1cc2ccccc2o1)c1ccccc1 (stereo not drawn),1.76% (inactive)
7,CC(=O)Nc1cccc(-c2csc(Nc3cccc(C)n3)n2)c1,137% (active)
8,Brc1ccc(CSc2ccc(-c3ccco3)nn2)cc1,71.9% (inactive)
9,Cc1ccc(NC(=S)NCc2ccccc2Cl)c(C)c1,-11.2% (inactive)
10,CN1CCN(C(=O)c2ccc(-c3ccc(Br)cc3)o2)CC1,123% (active)
11,O=C(NCc1ccc2c(c1)OCO2)c1ccc(Cl)s1,9.51% (inactive)
12,COc1ccccc1N(CC(=O)Nc1ccc(C)cc1Cl)S(=O)(=O)c1cccs1,-4.34% (inactive)
13,COC(=O)[C@@H]1CCCN1C(=O)c1cc(COc2cccc3cccnc23)on1,-6.69% (inactive)
14,c1ccc(-c2nnc(SCc3nc4ccccc4[nH]3)o2)cc1,-11.4% (inactive)
15,Cc1nc2ccc(N)nc2nc1C,-1.9% (inactive)
16,CCC1([N+](=O)[O-])COC(c2ccc(C(C)C)cc2)OC1 (stereo not drawn),53.9% (inactive)
17,CCC1([N+](=O)[O-])COC(c2ccc(C)cc2)OC1 (stereo not drawn),1.68% (inactive)
18,C=CCOC(=O)N1CCC2CC1c1cc(-c3ccc(OC)cc3)ccc12 (stereo not drawn),-2.99% (inactive)
19,COc1ccc2sc(-c3ccc(N(C)C)cc3)c(C#CCO)c2c1,51.4% (inactive)
20,Cc1occc1C(=O)Nc1nnc(C2CCCCC2)s1,91.3% (active)
21,COc1ccc2nc(N3CCN(C(=O)c4ccc([N+](=O)[O-])o4)CC3)sc2c1,-66.4% (inactive)
22,CC(=O)c1cnc(-c2ccccc2)s1,13.4% (inactive)
23,Cc1ccc(OCCNC(=O)c2cccc(S(=O)(=O)N3CCN(Cc4ccccc4)CC3)c2)cc1,-0.856% (inactive)
24,COC(=O)CSc1nc(C)c2ccc(OC)cc2n1,16.3% (inactive)
25,FC(F)(F)c1cccc(N/N=C/c2ccccc2)c1,88.5% (active)

row,SMILES,activation
1,C=CC(COCc1ccccc1)N(CC(=O)OC)S(=O)(=O)c1cc(Br)ccc1OC (stereo not drawn),-10.3% (inactive)
2,CCCN(CCC)S(=O)(=O)c1cc2c(cc1Br)CCN2C(=O)CC,3.88% (inactive)
3,COc1cc(OC)c(C(=O)NNC(=O)c2ccccc2-n2cccc2)cc1OC,7.14% (inactive)
4,O=C(Nc1ccc(Cl)cc1)/C(=C1\CCCN1)[N+](=O)[O-],88.7% (active)
5,Cc1ccc(NC(=O)COc2ccc(/C=N\NC(=O)c3cccnc3)cc2)cc1C,13.6% (inactive)
6,Cc1cccc(N2O[C@H]3C=CC2CCCC3)n1,63.6% (inactive)
7,COc1cccc(C(=O)CC(=O)C(=O)Nc2ccc([N+](=O)[O-])cc2C)c1,0.189% (inactive)
8,Cc1ccc(OCc2cc(C(=O)N(C)CCn3ccnc3C)no2)cc1C,11% (inactive)
9,O=C(Cc1ccc(Cl)cc1)NCc1nc(-c2ccccc2)no1,14.2% (inactive)
10,CC(=C/c1ccccc1)/C=N/NC(=O)c1cc(C)oc1C,25.1% (inactive)
11,NC1=NOC(=O)C1C1CCCCC1 (stereo not drawn),-0.578% (inactive)
12,COc1ccc(C2NCCCC2c2ccccc2)cc1 (stereo not drawn),-15.7% (inactive)
13,O=C(Nc1c(Br)cc2c(c1Br)Cc1cc([N+](=O)[O-])ccc1-2)C(Cl)Cl,-16.6% (inactive)
14,O=C(Nc1nnc(C2CC2)s1)c1cc(Cl)sc1Cl,6.39% (inactive)
15,COC1=NC2=NCCN2C(OC)=N1,4.31% (inactive)
16,Cc1ccc(C)c(C(C)NC(=O)C2CCCO2)c1 (stereo not drawn),-7.6% (inactive)
17,C[C@H](CO)N1C[C@H](C)[C@H](CN(C)CC2CC2)Oc2ccc(NC(=O)CCN3CCOCC3)cc2C1=O,4.29% (inactive)
18,O=C(NC1=NCCS1)c1ccc(Cl)s1,121% (active)
19,FC(F)(F)c1ccc(-c2cccc3c2C2CC3CCN2Cc2ccccc2)cc1 (stereo not drawn),-0.65% (inactive)
20,CC(=O)OCC1(O)CC23CCC4c5ccoc5CCC4(C)C2CCC1C3 (stereo not drawn),-8.62% (inactive)
21,O=C(/C=C/Nc1ccccc1)c1cnc(-c2ccccc2)s1,37.6% (inactive)
22,Cc1ccc(S(=O)(=O)N2CCN(C(=O)c3cc(S(=O)(=O)N4CCOCC4)ccc3F)CC2)cc1,-4.55% (inactive)
23,C=CCn1c(=O)n(C)c2c(=O)n(C)c(=O)n(C)c21,-2.68% (inactive)
24,CS(=O)(=O)N1CCN(c2cccc(Cl)n2)CC1,-7.99% (inactive)
25,C=CCCC(=O)N1C[C@H]2CON(C)[C@H]2C[C@H]1c1cccc(Nc2ccccc2)c1,17.1% (inactive)

row,SMILES,activation
1,Brc1ccccc1/C=N/Nc1nc2ccccc2o1,81.1% (active)
2,COc1ccc(S(=O)(=O)N2CCc3ccccc32)cc1C(=O)Nc1cc(S(C)(=O)=O)ccc1Cl,-34% (inactive)
3,O=c1c2ccccc2nnn1CSc1nnnn1-c1ccccc1,87.9% (active)
4,CC(C)(C)c1ccc(/C=C/C(=O)NCCCn2ccnc2)cc1,-9.17% (inactive)
5,O=C(Cc1ccc(NC(=O)C2CCCN(C(=O)CCc3ccccc3)C2)cc1)Nc1ccc(C(=O)N2CCOCC2)cc1 (stereo not drawn),8.07% (inactive)
6,O=C(OCCOc1ccccc1Cl)c1cc(S(=O)(=O)N2CCCCC2)ccc1N1CCOCC1,-10.6% (inactive)
7,O=C(NC1CCCCC1)c1ccc(-c2ccc(Cl)cc2)o1,111% (active)
8,CN1CCOC1c1ccc(C2OCCN2C)cc1 (stereo not drawn),-9.68% (inactive)
9,O=S(=O)(Nc1ccc2ccccc2c1)N1CCCCC1,3.28% (inactive)
10,Cc1ccc(S(=O)(=O)N2CCN(C(=O)COC(=O)/C=C/c3cccc(Cl)c3)CC2)c(C)c1,4.12% (inactive)
11,CSc1ncnc2c1ncn2CC(=O)C1CCC2C3CCC4=CC(=O)CCC4(C)C3CCC12C (stereo not drawn),-44.7% (inactive)
12,COc1ccc(N=C(C)c2sc3ccccc3c2O)cc1,123% (active)
13,O=C(Nc1nc(-c2cccnc2)cs1)c1ccccc1F,72.7% (inactive)
14,CCN(CC)C(=O)[C@H]1C[C@H](CC(=O)NCC23CC4CC(CC(C4)C2)C3)C(=O)N2CCc3c([nH]c4cc(CCC(=O)N(C)C)ccc34)[C@]12C,-10.9% (inactive)
15,CCc1ccc(C(=O)COC(=O)c2ccco2)cc1,99.6% (active)
16,Cc1ccc2sc(NNC(=O)c3ccc4c(c3)OCCO4)nc2c1C,-0.623% (inactive)
17,C/C(=N\Nc1ccc(Cl)nn1)c1ccccc1O,-45.2% (inactive)
18,COc1ccc(CNCCCn2cnc3c(OCc4ccccc4)ncnc32)cc1,7.28% (inactive)
19,Clc1ccccc1SCc1nc2ccccc2[nH]1,98.6% (active)
20,COc1ccc(S(=O)(=O)Nc2cccc3c2O[C@H](CN(C)S(=O)(=O)c2ccc(OC)cc2)[C@@H](C)CN([C@H](C)CO)C3=O)cc1,0.473% (inactive)
21,O=CN1CCN(C(=O)c2ccc(Br)o2)CC1,-12.5% (inactive)
22,Cc1ccc(C(=O)Nc2nnc(-c3cccs3)s2)cc1C,87.8% (active)
23,CC(C)(C)OC(=O)C[C@@H]1C/C=C\C[C@@H](CC(=O)N(CCO)Cc2ccccc2)C(=O)N[C@H](Cc2ccccc2)COC1=O,8.13% (inactive)
